TIM10 inh – growth inhibitors of isogenic TIM10 control yeast, primary screen, counter-screen for tim10-1 yeast inhibitor project, luminescence, uHTS | inhibition, % at 10 µM | actives 1.4% (n = 330,000) | S. cerevisiae TIM10 strain growth, BacTiter-Glo luminescence, 24 h;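 active = inhibition of 40% or more at the single tested concentration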;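 also: wild-type TIM10 isogenic control strain grown at permissive 25 °C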
tim10-1 inh – growth inhibitors of tim10-1 mutant yeast, primary screen, luminescence, uHTS; S. cerevisiae tim10-1 ts strain growth, BacTiter-Glo, 24 h; inhibition, % at 20 µM; actives 2.2% (n = 330,000);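 active = inhibition of at least 40%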;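 also: mutant grown at 25 °C; 0% = DMSO wells with yeast and 100% = wells holding no yeast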
tim23-1 inh – growth inhibitors of tim23-1 mutant yeast, primary screen, luminescence, uHTS. S. cerevisiae tim23-1 growth, BacTiter-Glo luminescence, 24 h. inhibition, % at 20 µM. actives 1.3% (n = 330,000). AID 463212, 2010;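 active = growth inhibition of the mutant yeast at or above 50%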;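 also: temperature-sensitive mutant grown at 25 °C; plate controls were DMSO-treated mutant yeast for no effect and medium wells lacking yeast for full effect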
NLRP3 yeast inh – NALP3 inflammasome inhibitors in reconstituted yeast, primary screen, luminescence, uHTS; actives 0.39% (n = 330,000); inhibition, % at 10 µM; AID 2825, 2010; Yeast reconstituted NLRP3/ASC/caspase-1, beta-gal luminescence, 24 h;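 active = inhibition of 50% or more; inactive = inhibition below 50%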;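 also: plate controls were induced DMSO wells for no effect and uninduced yeast grown without galactose for full effect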
PfHsp90 set2 – growth inhibition of PfHsp90-expressing yeast, primary screen, antimalarial PfHsp90 inhibitor project, S. cerevisiae, BacTiter-Glo luminescence, single point, set 2 | BacTiter-Glo ATP, 48 h; yeast lacking PDR1 and PDR3 efflux regulators | inhibition, % at 9.4 µM | actives 0.32% (n = 310,000);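 active = every replicate shows inhibition above about 80%, whatever the replicate mean, limit read from the data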;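 also: 0% = DMSO neutral controls and 100% = 20 µM radicicol positive controls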
SKKanGAS inh – S. pyogenes SKKanGAS growth inhibitors in kanamycin, primary screen, streptokinase expression inhibitor project, SKKanGAS strain, BacTiter-Glo luminescence | 6 h | inhibition, % at 7.5 µM | actives 1.3% (n = 300,000) | AID 1662, 2009;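 active = mean replicate score, as percent of positive control median, at least 50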;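 also: strain carries kanamycin resistance gene driven by streptokinase promoter and grows in 40 µg/ml kanamycin; loss of luminescence reflects streptokinase promoter inhibition or plain growth inhibition; 0% = median of DMSO wells and 100% = positive control at its reference dose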
tim10-1 conf – growth inhibitors of tim10-1 mutant yeast, confirmation, single concentration, luminescence, S. cerevisiae. inhibition, % at 20 µM. S. cerevisiae tim10-1 ts strain growth, BacTiter-Glo, 24 h. actives 56% (n = 7,400). shares compounds with tim10-1 inh;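 active = inhibition of yeast growth at or above a set limit in either of two repeat tests at 20 µM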;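 also: tim10-1 mutant grown at permissive 25 °C to find synthetic lethal compounds; 0% = DMSO yeast wells and 100% = medium wells without yeast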
The depositor's hits bear a star. Most compounds without a hit are left out; they make up all but 4.5% or so of the library.

How did N/C(=N\OC(=O)c1cccc(Cn2cc(C(F)(F)F)ccc2=O)c1)c1ccccc1 do in these assays?
TIM10 inh: 22; tim10-1 inh: 44*; tim23-1 inh: 1; NLRP3 yeast inh: 21; PfHsp90 set2: 27; SKKanGAS inh: -4; tim10-1 conf: 52*

Results for Cc1cccc(C)c1NC(=O)C(c1ccc(Cl)cc1Cl)N1CCCCC1 (stereo not given) ?
TIM10 inh: 18; tim10-1 inh: 42*; tim23-1 inh: -3; NLRP3 yeast inh: 11; PfHsp90 set2: -2; SKKanGAS inh: 6; tim10-1 conf: 23

Results for NC(=O)NC(=O)C(Nc1ccc(N2CCCCC2)cc1)c1ccccc1 (stereo not given) ?
TIM10 inh: -5; tim10-1 inh: -3; tim23-1 inh: 11; NLRP3 yeast inh: 14; PfHsp90 set2: -12; SKKanGAS inh: 1

What do the screens show for `Cc1c(NC(=O)/C(C#N)=C/c2ccc(-c3ccc(Cl)cc3)o2)c(=O)n(-c2ccccc2)n1C`?
TIM10 inh: 34; tim10-1 inh: 42*; tim23-1 inh: 32; NLRP3 yeast inh: 7; PfHsp90 set2: -4; SKKanGAS inh: 11; tim10-1 conf: 30*

Results for CC(C)[C@@H](C(=O)N1CCCC1)N1C(=O)N2CCc3c([nH]c4ccccc34)[C@@]2(C)C1=O ?
TIM10 inh: 8; tim10-1 inh: 27; tim23-1 inh: 20; NLRP3 yeast inh: 8; PfHsp90 set2: 9; SKKanGAS inh: 3

What do the screens show for `CCC(c1nnnn1Cc1ccccc1)N1CCN(c2ccccc2)CC1` (stereo not given)?
TIM10 inh: 1; tim10-1 inh: 41*; tim23-1 inh: 13; NLRP3 yeast inh: -10; SKKanGAS inh: 0; tim10-1 conf: 24

Results for Cc1nc2c(Br)c(C)nn2c2c1CCC2 ?
TIM10 inh: 2; tim10-1 inh: 48*; tim23-1 inh: 6; NLRP3 yeast inh: -4; PfHsp90 set2: -3; SKKanGAS inh: 3; tim10-1 conf: 30

Results for CC(N=C1NS(=O)(=O)c2ccccc21)C(=O)NCc1ccc(F)cc1 (stereo not given) ?
TIM10 inh: -10; tim10-1 inh: -13; tim23-1 inh: -5; NLRP3 yeast inh: -1

What do the screens show for `CC(C)(C)c1nn(-c2ccccc2)c2[nH]c(=O)c(CNCc3ccc4c(c3)OCO4)cc12`?
TIM10 inh: 28; tim10-1 inh: 44*; tim23-1 inh: 33; NLRP3 yeast inh: 17; PfHsp90 set2: -27; SKKanGAS inh: -4; tim10-1 conf: 32*

Results for O=C(Cn1c(O)c(/C=C2\C=Nc3ccc(Br)cc32)sc1=O)N1CCCC1 ?
TIM10 inh: 34; tim10-1 inh: 52*; tim23-1 inh: 40; NLRP3 yeast inh: -29; PfHsp90 set2: -14; SKKanGAS inh: 32; tim10-1 conf: 30

Results for CC1=CC(C)(C)Nc2ccc(OC(=O)c3ccco3)cc21 ?
TIM10 inh: 14; tim10-1 inh: 23; tim23-1 inh: 30; NLRP3 yeast inh: 28; PfHsp90 set2: 14; SKKanGAS inh: 2

Results for COc1cc(C(=O)O/N=C(\N)c2ccc([N+](=O)[O-])cc2)cc(OC)c1OC ?
TIM10 inh: 36; tim10-1 inh: 59*; tim23-1 inh: 25; NLRP3 yeast inh: -45; PfHsp90 set2: -6; SKKanGAS inh: -3; tim10-1 conf: 47*

How did CC1CCCCN1C(=O)COC(=O)C1CCN(S(=O)(=O)c2c(Cl)cccc2Cl)CC1 (stereo not given) do in these assays?
TIM10 inh: -11; tim10-1 inh: 6; tim23-1 inh: 14; NLRP3 yeast inh: 20; PfHsp90 set2: -11; SKKanGAS inh: 20

Results for CNC(=S)N(CCc1c(C)[nH]c2ccccc12)Cc1cccnc1 ?
TIM10 inh: 0; tim10-1 inh: 5; tim23-1 inh: 8; NLRP3 yeast inh: 10; PfHsp90 set2: 24; SKKanGAS inh: -12

Results for Clc1ccc(OCCn2cnc3ccccc32)cc1 ?
TIM10 inh: 10; tim10-1 inh: 27; tim23-1 inh: 33; NLRP3 yeast inh: 49; PfHsp90 set2: -10; SKKanGAS inh: 4

Results for Cc1cc(Cl)ccc1OC(C)C(=O)N1CCCN(C(=O)C(C)Oc2ccc(Cl)cc2C)CC1 (stereo not given) ?
TIM10 inh: 10; tim10-1 inh: 44*; tim23-1 inh: 40; NLRP3 yeast inh: 11; PfHsp90 set2: 1; SKKanGAS inh: 6; tim10-1 conf: 25

Results for COc1ccc(-n2cnnc2SCC(=O)N2CCN(c3ccccc3)CC2)cc1 ?
TIM10 inh: -4; tim10-1 inh: 13; tim23-1 inh: 5; NLRP3 yeast inh: 4; PfHsp90 set2: -2; SKKanGAS inh: 1

Results for Cc1ccccc1C(=O)Nc1sc(C)c(C)c1C(=O)c1ccccc1 ?
TIM10 inh: -9; tim10-1 inh: 14; tim23-1 inh: -10; NLRP3 yeast inh: -2; PfHsp90 set2: -26; SKKanGAS inh: 20

How did CCOC(=O)c1cc(-c2cccs2)nc2c1c(C)nn2-c1ccccn1 do in these assays?
TIM10 inh: 32; tim10-1 inh: 52*; tim23-1 inh: 41; NLRP3 yeast inh: 20; PfHsp90 set2: -8; SKKanGAS inh: 58*; tim10-1 conf: 40*

Results for CNC(=O)NC(=O)C(OC(=O)CCNS(=O)(=O)c1ccccc1)c1ccccc1 (stereo not given) ?
TIM10 inh: -20; tim10-1 inh: -23; tim23-1 inh: -2; NLRP3 yeast inh: 7; PfHsp90 set2: 1; SKKanGAS inh: 0

How did Cn1c(N2CCOCC2)nc(-c2ccccc2)c1-c1ccccc1 do in these assays?
TIM10 inh: 39; tim10-1 inh: 46*; tim23-1 inh: 41; NLRP3 yeast inh: -73; PfHsp90 set2: 43; SKKanGAS inh: 2; tim10-1 conf: 39*

How did Cc1ccc(S(=O)(=O)n2ccc3cccnc32)cc1 do in these assays?
TIM10 inh: 1; tim10-1 inh: 8; tim23-1 inh: 15; NLRP3 yeast inh: 44; PfHsp90 set2: 11; SKKanGAS inh: 3

Results for O=C(OCc1nnc(-c2ccc(Cl)cc2)o1)c1ccncc1 ?
TIM10 inh: -1; tim10-1 inh: 9; tim23-1 inh: 23; NLRP3 yeast inh: 8; PfHsp90 set2: -1; SKKanGAS inh: -3

Source: PubChem BioAssay
